“And” between values parts separate entries of the source, which are not always exact repeats. Equal entries are not always repeated. Inconclusive results are not listed. The source made the active and inactive calls. Unless noted, the call rests on the fitted dose curve; in most records, active means well fitted curve in the direction sought with a large enough effect; inconclusive means small, poorly fitted or top-dose-only effect, or another doubt; inactive means no such curve, though single readings can be large; an effect the other way counts as inactive or inconclusive.
Tests used:
[1] = target: Cytochrome P450 1A2 (Homo sapiens) (UniProt P05177); experiment: p450-cyp1a2 (AID 410; calls by dose curve; further: potency means the concentration at half of the fitted maximal effect)
Sequence of Cytochrome P450 1A2 (Homo sapiens) (P05177 whole entry, looked up): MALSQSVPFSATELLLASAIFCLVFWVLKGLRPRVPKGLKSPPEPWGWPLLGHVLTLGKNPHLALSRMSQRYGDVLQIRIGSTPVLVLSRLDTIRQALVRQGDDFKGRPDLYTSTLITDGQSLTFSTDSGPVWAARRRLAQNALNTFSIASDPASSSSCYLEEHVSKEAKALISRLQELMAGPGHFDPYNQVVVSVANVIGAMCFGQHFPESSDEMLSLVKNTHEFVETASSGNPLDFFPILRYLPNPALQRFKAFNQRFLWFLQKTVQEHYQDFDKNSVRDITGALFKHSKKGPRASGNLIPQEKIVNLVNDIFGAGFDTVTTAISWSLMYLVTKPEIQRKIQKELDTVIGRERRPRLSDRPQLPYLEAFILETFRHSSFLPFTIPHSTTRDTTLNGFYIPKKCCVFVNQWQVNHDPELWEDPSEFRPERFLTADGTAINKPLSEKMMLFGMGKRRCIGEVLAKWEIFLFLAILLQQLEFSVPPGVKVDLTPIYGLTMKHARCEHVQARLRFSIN
In short: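 Luminescent demethylation readout: Luciferin-ME (100uM, equal to Km) turned over by 20nM CYP1A2 for 60 min at room temperature after NADPH regeneration addition, following 10 min compound preincubation. Normalization used 57 uM furafylline as full inhibition.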

[2] = target: Glucocorticoid receptor (Homo sapiens) (UniProt P04150); experiment: GR-GFP Redistribution (AID 450;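 active means compounds whose dose series gives a full or clear partial fitted curve of increased nuclear translocation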; further: potency means the concentration at half of the fitted maximal effect); settings: U2OS GR-GFP nuclear translocation, laser cytometry, 2 h
Sequence of Glucocorticoid receptor (Homo sapiens) (P04150 whole entry, looked up, the tested form may be a part): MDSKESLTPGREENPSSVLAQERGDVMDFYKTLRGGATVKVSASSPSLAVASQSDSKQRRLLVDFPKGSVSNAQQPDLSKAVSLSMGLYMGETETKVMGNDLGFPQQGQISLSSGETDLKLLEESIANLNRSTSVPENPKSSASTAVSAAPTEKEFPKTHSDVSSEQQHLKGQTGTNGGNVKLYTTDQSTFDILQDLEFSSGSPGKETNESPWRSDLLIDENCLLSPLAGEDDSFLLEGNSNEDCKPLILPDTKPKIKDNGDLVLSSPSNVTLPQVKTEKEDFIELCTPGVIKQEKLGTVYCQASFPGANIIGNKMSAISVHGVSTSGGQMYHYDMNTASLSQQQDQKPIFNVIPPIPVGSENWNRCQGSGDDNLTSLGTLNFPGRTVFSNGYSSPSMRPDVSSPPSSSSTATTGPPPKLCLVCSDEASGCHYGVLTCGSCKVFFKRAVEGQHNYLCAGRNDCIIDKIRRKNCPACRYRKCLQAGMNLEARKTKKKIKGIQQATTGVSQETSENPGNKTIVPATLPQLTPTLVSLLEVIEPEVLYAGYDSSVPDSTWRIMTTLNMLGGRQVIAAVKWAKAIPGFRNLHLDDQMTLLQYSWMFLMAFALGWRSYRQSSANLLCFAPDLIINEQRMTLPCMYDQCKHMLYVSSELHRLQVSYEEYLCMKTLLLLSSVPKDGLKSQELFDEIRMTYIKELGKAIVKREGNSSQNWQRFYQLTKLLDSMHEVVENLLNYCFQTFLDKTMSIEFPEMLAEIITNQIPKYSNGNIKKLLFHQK

[3] = target: Glucocorticoid receptor (Homo sapiens) (UniProt P04150); experiment: GR-EFC Redistribution (AID 451; calls by dose curve; further: potency means the concentration at half of the fitted maximal effect); settings: CHO-K1 GR-EFC translocation, beta-gal luminescence, 2 h
In short: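 CHO-K1 cells expressing nuclear EA and GR-ED fragments of b-gal; compounds titrated up to 46 uM final, 2 h at 37 C. GR nuclear translocation read as complemented b-gal luminescence after 1 h RT detection.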

[4] = target: Mitogen-activated protein kinase 10 (Mus musculus) (UniProt Q61831); experiment: JNK3 AlphaScreen Assay (AID 530; active means well fitted curve in either direction with a large enough effect, not every such curve was filed as active;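 further: kinase came from lysate of stimulated human HepG2 cells; signal reports phosphorylation of biotinylated GST-cJun 1-79 at Ser73 with 10 µM ATP; on the % scale 0 is the no-effect control and ±100 the full control effect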)
In short: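 Activity was read by AlphaScreen after JNK3-containing HepG2 lysate (cytokine pre-activated) phosphorylated biotinylated GST-cJun with 10 uM ATP at room temperature. Phospho-Ser73 cJun antibody with Protein-A acceptor beads provided detection.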

[5] = qHTS Assay for Lipid Storage Modulators (AID 1519; calls by dose curve; on activity change, negative = inhibition: on the % scale 0 is the no-effect control and ±100 the full control effect); settings: Drosophila S3 cells, BODIPY lipid droplet/cell ratio, laser cytometry, cells loaded with oleic acid; for activity change, negative = inhibition: at 57.5 µM (top of the series)
In short: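 Cells seeded at 5,000 per well were treated with compounds over a concentration series and loaded with oleic acid (400 uM, as added). Lipid droplet fluorescence (488 nm excitation, 500-530 nm channel) was read by laser-scanning cytometry and normalized to 20 uM Triacsin C.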

[6] = target: Ubiquitin carboxyl-terminal hydrolase 1 (Homo sapiens) (UniProt O94782); experiment: Inhibitors of USP1/UAF1: Pilot qHTS (AID 504865);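 further: rhodamine fluorescence freed from ubiquitin-rhodamine substrate followed over time; top concentration of the series differs between compounds; on the % scale 0 is the no-effect control and ±100 the full control effect; nearly all actives have a fitted effect of over 35% in size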
Sequence of Ubiquitin carboxyl-terminal hydrolase 1 (Homo sapiens) (O94782 whole entry, looked up): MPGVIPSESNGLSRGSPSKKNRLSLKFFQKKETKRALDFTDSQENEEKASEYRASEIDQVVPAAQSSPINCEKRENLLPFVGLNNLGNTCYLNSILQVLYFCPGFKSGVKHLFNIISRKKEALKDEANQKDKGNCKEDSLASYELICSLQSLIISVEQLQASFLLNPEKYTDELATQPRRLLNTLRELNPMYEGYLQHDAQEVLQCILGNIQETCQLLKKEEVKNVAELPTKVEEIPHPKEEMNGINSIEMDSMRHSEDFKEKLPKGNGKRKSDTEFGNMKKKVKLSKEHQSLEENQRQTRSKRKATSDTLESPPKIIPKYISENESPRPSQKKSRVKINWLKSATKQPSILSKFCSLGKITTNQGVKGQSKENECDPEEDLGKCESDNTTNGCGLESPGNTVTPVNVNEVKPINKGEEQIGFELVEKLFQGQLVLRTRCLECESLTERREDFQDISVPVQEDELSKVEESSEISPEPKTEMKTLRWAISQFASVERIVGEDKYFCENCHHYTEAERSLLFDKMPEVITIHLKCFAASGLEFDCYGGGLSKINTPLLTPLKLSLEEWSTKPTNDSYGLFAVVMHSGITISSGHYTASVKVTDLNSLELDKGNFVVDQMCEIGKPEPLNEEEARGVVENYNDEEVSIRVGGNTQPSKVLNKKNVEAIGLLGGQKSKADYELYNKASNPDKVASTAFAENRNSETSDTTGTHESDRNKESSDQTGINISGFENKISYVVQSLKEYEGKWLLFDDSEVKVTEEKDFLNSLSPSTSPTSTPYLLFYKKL
In short: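 USP1/UAF1 complex at 1 nM preincubated 15 min at room temperature with compound, then Ub-Rho substrate added at 150 nM final. Fluorescence (480/540 nm) read kinetically in 50 mM HEPES pH 7.8, 0.5 mM EDTA, 1 mM TCEP, 0.1 mg/ml BSA, 0.01% Tween-20.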

[7] = target: DNA dC->dU-editing enzyme APOBEC-3G (Homo sapiens) (UniProt Q9HC16); experiment: qHTS for inhibitors of Vif-A3G interactions: Validation (AID 588379); further: 0% is about no effect
Sequence of DNA dC->dU-editing enzyme APOBEC-3G (Homo sapiens) (Q9HC16 whole entry, looked up): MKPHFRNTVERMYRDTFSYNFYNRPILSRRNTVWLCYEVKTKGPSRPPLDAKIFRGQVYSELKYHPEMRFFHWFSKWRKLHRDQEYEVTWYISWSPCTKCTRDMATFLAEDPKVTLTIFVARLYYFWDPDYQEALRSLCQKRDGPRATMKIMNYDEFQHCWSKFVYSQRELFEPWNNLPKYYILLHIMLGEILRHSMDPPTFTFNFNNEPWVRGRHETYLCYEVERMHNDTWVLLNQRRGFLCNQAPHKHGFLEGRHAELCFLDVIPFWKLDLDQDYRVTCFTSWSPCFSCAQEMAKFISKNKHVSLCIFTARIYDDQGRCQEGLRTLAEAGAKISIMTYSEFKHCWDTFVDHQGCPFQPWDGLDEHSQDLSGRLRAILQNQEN
In short: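 Yellow fluorescence (Ex 488, Em 500-530) of Vif-coexpressing HeLa A3G-eYFP cells, scanned by Acumen cytometer, reports blocked A3G degradation. Cells plated at 700/well overnight at 37 deg C before compound addition, then a further overnight compound incubation at 37 deg C.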

[8] = test system: Zika virus NS2B-NS3 protease; experiment: Primary screen GU AMC qHTS for Zika virus inhibitors (AID 1347154);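 further: 0% = no-inhibitor control and -100% = no-enzyme control; nearly all actives have a fitted effect of over 70% in size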
In short: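 Unlinked Zika NS2B hydrophilic domain–NS3 protease complex at 25 nM in 10 mM Tris-HCl pH 8.0, 0.01% Tween 20, with an AMC peptide substrate. Fluorescence change (340/450 nm) over 15 min at room temperature, normalized to controls, fitted to 4-parameter Hill.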

[9] = Primary qHTS for small molecule stabilizers of the endoplasmic reticulum resident proteome: Secreted ER Calcium Modulated Protein (SERCaMP) assay (AID 1508630); further: on the % scale 0 is the no-effect control and ±100 the full control effect
In short: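 The SH-SY5Y reporter protocol was run at 3 concentrations up to 38.3 uM (primary) or 11 concentrations (follow-up): 16 h compound, 100 nM thapsigargin for 4 h, then extracellular luciferase luminescence.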

[10] = target: 3',5'-cyclic-AMP phosphodiesterase 4B (Homo sapiens) (UniProt Q07343); experiment: qHTS Assay for Inhibitors of PDE-IV (AID 607; active means well fitted activation curve with a large enough effect in the main read-out, with a control signal flat, not every such curve was filed as active; further: % of control where 0% means no effect)
Sequence of 3',5'-cyclic-AMP phosphodiesterase 4B (Homo sapiens) (Q07343 whole entry, looked up): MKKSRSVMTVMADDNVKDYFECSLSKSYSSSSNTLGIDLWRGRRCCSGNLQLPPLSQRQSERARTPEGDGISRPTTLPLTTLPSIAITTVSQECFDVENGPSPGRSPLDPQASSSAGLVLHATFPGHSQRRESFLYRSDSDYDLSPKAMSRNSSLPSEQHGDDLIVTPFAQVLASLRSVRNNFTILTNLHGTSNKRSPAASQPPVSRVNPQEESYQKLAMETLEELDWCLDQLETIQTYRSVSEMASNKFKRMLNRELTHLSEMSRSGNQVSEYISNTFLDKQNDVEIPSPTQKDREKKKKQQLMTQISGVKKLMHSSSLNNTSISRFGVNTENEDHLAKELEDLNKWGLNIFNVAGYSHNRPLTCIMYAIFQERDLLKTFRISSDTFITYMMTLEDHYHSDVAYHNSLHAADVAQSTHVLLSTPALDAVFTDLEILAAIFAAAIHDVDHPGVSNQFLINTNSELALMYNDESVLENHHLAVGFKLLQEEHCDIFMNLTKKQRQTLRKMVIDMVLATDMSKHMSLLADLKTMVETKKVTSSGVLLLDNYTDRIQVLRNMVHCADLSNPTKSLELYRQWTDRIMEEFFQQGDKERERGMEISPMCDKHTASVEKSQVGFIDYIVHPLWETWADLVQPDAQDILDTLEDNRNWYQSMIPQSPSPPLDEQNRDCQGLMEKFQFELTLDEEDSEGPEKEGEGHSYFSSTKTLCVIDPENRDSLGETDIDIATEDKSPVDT
In short: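 ACTOne HEK293 cells carry a modified cAMP-gated CNG channel and express endogenous PDE4; plated 1000 cells/well, compounds up to 22.9 uM final. Membrane-potential dye fluorescence (ex 535/em 590) was read; parental cells received 10 uM forskolin + 100 uM RO 20-1724.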

[11] = target: Cytochrome P450 3A4 (Homo sapiens) (UniProt P08684); experiment: qHTS Assay for Activators of Cytochrome P450 3A4 (AID 885); further: nearly all actives have a fitted effect of over 65% in size
Sequence of Cytochrome P450 3A4 (Homo sapiens) (P08684 whole entry, looked up): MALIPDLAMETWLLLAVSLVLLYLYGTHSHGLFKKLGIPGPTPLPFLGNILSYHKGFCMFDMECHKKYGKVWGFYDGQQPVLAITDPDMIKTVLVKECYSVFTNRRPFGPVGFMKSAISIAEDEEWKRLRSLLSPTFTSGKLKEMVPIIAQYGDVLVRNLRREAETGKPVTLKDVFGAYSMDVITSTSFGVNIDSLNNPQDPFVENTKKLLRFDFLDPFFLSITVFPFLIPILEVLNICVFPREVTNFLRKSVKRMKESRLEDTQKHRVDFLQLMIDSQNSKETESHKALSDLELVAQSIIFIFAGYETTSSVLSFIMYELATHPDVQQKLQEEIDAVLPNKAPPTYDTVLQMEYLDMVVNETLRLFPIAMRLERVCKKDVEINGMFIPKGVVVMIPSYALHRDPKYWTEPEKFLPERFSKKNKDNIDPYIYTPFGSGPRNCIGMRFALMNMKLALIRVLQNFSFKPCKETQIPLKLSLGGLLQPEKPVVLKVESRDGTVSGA
In short: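 CYP3A4 activity: Luciferin-PPXE O-dealkylation, 25uM substrate, 200mM KPO4, RT throughout. Read-out is luciferase luminescence; higher values reflect activation.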

[12] = target: Cytochrome P450 2C19 (Homo sapiens) (UniProt P33261); experiment: qHTS Assay for Inhibitors and Substrates of Cytochrome P450 2C19 (AID 899); further: potency means the concentration at half of the fitted maximal effect; nearly all actives have a fitted effect of over 60% in size
Sequence of Cytochrome P450 2C19 (Homo sapiens) (P33261 whole entry, looked up): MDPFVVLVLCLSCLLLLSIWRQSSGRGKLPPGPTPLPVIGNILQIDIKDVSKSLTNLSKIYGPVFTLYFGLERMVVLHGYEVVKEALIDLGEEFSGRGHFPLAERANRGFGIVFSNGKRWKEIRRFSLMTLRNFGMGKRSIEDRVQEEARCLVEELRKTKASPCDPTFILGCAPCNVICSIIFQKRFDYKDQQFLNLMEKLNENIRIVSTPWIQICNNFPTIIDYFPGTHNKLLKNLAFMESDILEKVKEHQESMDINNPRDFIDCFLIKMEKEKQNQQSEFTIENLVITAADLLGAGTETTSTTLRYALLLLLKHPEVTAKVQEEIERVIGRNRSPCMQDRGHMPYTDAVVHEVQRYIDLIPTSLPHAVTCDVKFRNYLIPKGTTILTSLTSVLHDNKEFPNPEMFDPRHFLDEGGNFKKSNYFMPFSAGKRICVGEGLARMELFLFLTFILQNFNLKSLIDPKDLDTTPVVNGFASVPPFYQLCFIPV
In short: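 Luminescent read-out of luciferin formed from Luciferin-H EGE (10uM, equal to KM). Enzyme 5nM in 50mM KPO4; compound added, 10 min at 37C, then NADPH regenerating system for 60 min at 37C. Full inhibition defined by 57uM ketoconazole.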

[13] = measured here: cell count channel max response
[14] = measured here: lipid channel max response

C[C@@](N)(C(=O)O)c1ccc(P(=O)(O)O)cc1
-4.21%: max response [5, 14]
0.435%: max response [5, 13]
inactive: Potency [2] > 46 µM | Potency [3] > 46 µM | Potency [4] | activity change, negative = inhibition [5] -5.17% | Potency [6] | Potency [7] | Potency [8] | Potency [9]
active: Potency [1] 39.8 µM

Cc1cc([C@](C)(N)C(=O)O)ccc1P(=O)(O)O
16.7%: max response [5, 13]
13.5%: max response [5, 14]
inactive: Potency [2] > 46 µM | Potency [3] > 46 µM | Potency [4] | Potency [10] | activity change, negative = inhibition [5] -5.09% | Potency [6] | Potency [7] | Potency [8] | Potency [9]

N[C@@]1(C(=O)O)CN[C@H](C(=O)O)C1
-1.87%: max response [5, 14]
active: Potency [1] 31.6 µM
0.388%: max response [5, 13]
inactive: Potency [2] > 46 µM | Potency [3] > 46 µM | Potency [4] | Potency [10] | activity change, negative = inhibition [5] -1.74% | Potency [7] | Potency [8] | Potency [9]

NC1(C(=O)O)CC(C(=O)O)C1 (centres undefined)
2.35%: max response [5, 13]
inactive: Potency [2] > 46 µM | Potency [3] > 46 µM | Potency [4] | Potency [10] | activity change, negative = inhibition [5] 5.41% | Potency [7] | Potency [8] | Potency [9]
10.2%: max response [5, 14]

CC(=O)OCCNC(=O)c1cccnc1
inactive: Potency [2] > 46 µM | Potency [3] > 46 µM | Potency [11] | activity change, negative = inhibition [5] 8.28% | Potency [6] | Potency [7] | Potency [8] | Potency [9]
15.6%: max response [5, 13]
27.8%: max response [5, 14]

NC1(C(=O)O)C[C@@H](C(=O)O)[C@H](C(=O)O)C1
8.99% and 4.7%: max response [5, 13]
18.3% and 11.3%: max response [5, 14]
active: Potency [12] 7.94 µM
inactive: Potency [2] > 46 µM | Potency [3] > 46 µM | Potency [10] | activity change, negative = inhibition [5] 7.04% and 6.44% | Potency [6] | Potency [7] | Potency [8] | Potency [9]

NCCCNCCCCN(CCCN)/[N+]([O-])=N/O
-8.94%: max response [5, 14]
-8.77%: max response [5, 13]
inactive: Potency [2] > 46 µM | Potency [3] > 46 µM | Potency [4] | Potency [10] | activity change, negative = inhibition [5] -0.752% | Potency [6] | Potency [7] | Potency [8] | Potency [9]

NC(=O)CCCCn1ccc(NC(N)=NCC(F)(F)F)n1
5.7%: max response [5, 13]
inactive: Potency [2] > 46 µM | Potency [3] > 46 µM | Potency [4] | activity change, negative = inhibition [5] 1.74% | Potency [6] | Potency [7] | Potency [8] | Potency [9]
6.79%: max response [5, 14]

O=C(O)/C=C1\CCCc2ccccc2[C@H]1O
25.8%: max response [5, 14]
20.5%: max response [5, 13]
inactive: Potency [2] > 46 µM | Potency [3] > 46 µM | Potency [4] | activity change, negative = inhibition [5] 4.3% | Potency [7] | Potency [8] | Potency [9]
